Assay results as given in PubChem BioAssay (EPA / NIEHS).
Records with an inconclusive call do not appear. Activity calls are given as the source filed them. How the source made its calls, unless noted: active means hit-call score of the fitted dose curve at least 0.9, where 1 is the maximum; inactive means score below 0.9.

Experiments:
[1] = biological target: Myc proto-oncogene protein (Homo sapiens) (UniProt P01106); test: ATG_Myc_CIS: Attagene CIS-FACTORIAL HepG2 Assay for human Myelocytomatosis (Myc) Proto-Oncogene Transcription Factor (AID 2282990); conditions: HepG2, Attagene cis-reporter transcription factor activity; actives raise or lower the signal
Sequence of Myc proto-oncogene protein (Homo sapiens) (P01106 whole entry, looked up): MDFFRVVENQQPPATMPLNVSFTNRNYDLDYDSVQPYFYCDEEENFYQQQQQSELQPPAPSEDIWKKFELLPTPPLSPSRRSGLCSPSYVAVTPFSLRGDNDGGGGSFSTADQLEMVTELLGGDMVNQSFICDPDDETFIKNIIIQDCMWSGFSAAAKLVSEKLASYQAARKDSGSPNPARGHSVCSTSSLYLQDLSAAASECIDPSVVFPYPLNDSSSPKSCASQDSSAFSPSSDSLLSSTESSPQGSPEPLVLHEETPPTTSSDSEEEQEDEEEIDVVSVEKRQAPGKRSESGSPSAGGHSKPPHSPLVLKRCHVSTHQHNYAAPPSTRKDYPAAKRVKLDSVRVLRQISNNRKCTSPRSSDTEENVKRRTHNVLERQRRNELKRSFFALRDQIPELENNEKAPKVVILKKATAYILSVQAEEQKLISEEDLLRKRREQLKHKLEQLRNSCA
Procedure, shortened: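 HepG2 cells transiently transfected with multiple cis-promoter-driven reporter transcription units, so endogenous TF activity is read. After 24 h compound exposure, reporter mRNA was quantified by RT-PCR, 6-FAM labelling, HpaI digestion and capillary electrophoresis; bidirectional fit versus DMSO.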

[2] = ATG_NRF2_ARE_CIS: Attagene CIS-FACTORIAL HepG2 Assay for human Nuclear Factor Erythroid 2 Related Factor 2 (NFR2) response to Antioxidant Response Elements (ARE) (AID 2282992); conditions: HepG2 Attagene ARE/NRF2 reporter, transcription factor activity; actives raise or lower the signal;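 on AC50: reporter mRNA level measured by RT-PCR and capillary electrophoresis fluorescence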
Procedure, shortened: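 Readout: reporter mRNA quantified by RT-PCR plus FAM-labelled primer extension, HpaI digestion and capillary electrophoresis, 24 h after dosing transfected HepG2 cells. Gain or loss of signal is fitted bidirectionally against DMSO baseline.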

[3] = ATG_Oct_MLP_CIS: Attagene CIS-FACTORIAL HepG2 Assay for human Octamer-Binding Transcription Factor (Oct) (AID 2282993); conditions: HepG2 Attagene cis-factorial Oct reporter, mRNA; actives raise or lower the signal
Procedure, shortened: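 Read-out: reporter mRNA via RT-PCR plus capillary electrophoresis of 6-FAM-labelled fragments. Transiently transfected HepG2, 24 h exposure, endogenous TF activity on cis elements. Gain or loss of signal fitted relative to DMSO.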

[4] = BSK_3C_TissueFactor: BioMAP Diversity Plus: 3C Assay for Tissue Factor Biomarker Activity (AID 2282997); conditions: BioMAP 3C HUVEC, tissue factor biomarker readout; actives raise or lower the signal
Procedure, shortened: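 HUVEC, 3C system, 24 h post-dose; Tissue Factor by ELISA; bidirectional fit vs DMSO baseline.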

[5] = BSK_3C_uPAR: BioMAP Diversity Plus: 3C Assay for Urokinase-type plasminogen activator receptor (uPAR) Biomarker Activity (AID 2282998); conditions: BioMAP 3C HUVEC, uPAR biomarker ELISA; actives raise or lower the signal
Procedure, shortened: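 HUVEC primary cells; 24 h post-dose; uPAR by ELISA; gain or loss of signal fitted bidirectionally vs DMSO baseline.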

[6] = BSK_3C_VCAM1: BioMAP Diversity Plus: 3C Assay for Vascular cell adhesion molecule 1 (VCAM1) Biomarker Activity (AID 2282999); conditions: BioMAP 3C HUVEC, VCAM1 ELISA, cytokine-stimulated; actives raise or lower the signal
Procedure, shortened: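 Vascular primary endothelium (human umbilical vein) was exposed to chemicals and assayed 24 h later. VCAM-1 levels came from ELISA, with DMSO serving as baseline for bidirectional fitting.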

[7] = BSK_4H_Eotaxin3: BioMAP Diversity Plus: 4H Assay for Eotaxin 3 Biomarker Activity (AID 2283000); conditions: primary human endothelial cells (HUVEC); actives raise or lower the signal;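 further: CCL26 protein level quantified by ELISA in parallel with SRB cytotoxicity check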
Procedure, shortened: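 Readout is Eotaxin-3 (CCL26) level by ELISA in primary human umbilical vein endothelial cells harvested 24 h after chemical exposure; activity fitted in both directions against DMSO control.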

[8] = biological target: human Peroxisome Proliferator-activated Receptor alpha (PPARa), PPARA (gene 5465) (UniProt Q07869); test: ATG_PPARa_TRANS: Attagene TRANS-FACTORIAL HepG2 Assay for human Peroxisome Proliferator-activated Receptor alpha (PPARa) (AID 2283001; active means hit-call score of the fitted dose curve at least 0.9, where 1 is the maximum;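 on AC50: potency for gain of reporter signal over DMSO so agonist or activator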)
Sequence of human Peroxisome Proliferator-activated Receptor alpha (PPARa), PPARA (gene 5465) (Q07869 whole entry, looked up, the tested form may be a part): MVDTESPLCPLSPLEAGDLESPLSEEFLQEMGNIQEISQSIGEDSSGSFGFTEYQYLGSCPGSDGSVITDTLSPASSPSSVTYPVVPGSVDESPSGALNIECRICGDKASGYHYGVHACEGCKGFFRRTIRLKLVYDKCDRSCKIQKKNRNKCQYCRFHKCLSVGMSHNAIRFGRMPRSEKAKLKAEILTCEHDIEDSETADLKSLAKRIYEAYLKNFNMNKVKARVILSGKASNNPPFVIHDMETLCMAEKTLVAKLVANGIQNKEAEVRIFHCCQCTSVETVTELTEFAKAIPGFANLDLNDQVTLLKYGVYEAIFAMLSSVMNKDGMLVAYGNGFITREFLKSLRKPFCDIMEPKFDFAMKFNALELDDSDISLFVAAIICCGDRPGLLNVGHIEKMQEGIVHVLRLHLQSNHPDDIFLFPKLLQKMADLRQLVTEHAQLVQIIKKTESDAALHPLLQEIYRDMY
Procedure, shortened: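 Exposure: 24 h, transiently transfected HepG2 cells. Endpoint: GAL4-UAS reporter mRNA, RT-PCR with capillary electrophoresis fluorescence. Baseline: DMSO; increases fitted.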

[9] = biological target: human Peroxisome Proliferator-activated Receptor delta (PPARd), PPARD (gene 5467) (UniProt Q03181); test: ATG_PPARd_TRANS: Attagene TRANS-FACTORIAL HepG2 Assay for human Peroxisome Proliferator-activated Receptor delta (PPARd) (AID 2283002; active means hit-call score of the fitted dose curve at least 0.9, where 1 is the maximum)
Sequence of human Peroxisome Proliferator-activated Receptor delta (PPARd), PPARD (gene 5467) (Q03181 whole entry, looked up, the tested form may be a part): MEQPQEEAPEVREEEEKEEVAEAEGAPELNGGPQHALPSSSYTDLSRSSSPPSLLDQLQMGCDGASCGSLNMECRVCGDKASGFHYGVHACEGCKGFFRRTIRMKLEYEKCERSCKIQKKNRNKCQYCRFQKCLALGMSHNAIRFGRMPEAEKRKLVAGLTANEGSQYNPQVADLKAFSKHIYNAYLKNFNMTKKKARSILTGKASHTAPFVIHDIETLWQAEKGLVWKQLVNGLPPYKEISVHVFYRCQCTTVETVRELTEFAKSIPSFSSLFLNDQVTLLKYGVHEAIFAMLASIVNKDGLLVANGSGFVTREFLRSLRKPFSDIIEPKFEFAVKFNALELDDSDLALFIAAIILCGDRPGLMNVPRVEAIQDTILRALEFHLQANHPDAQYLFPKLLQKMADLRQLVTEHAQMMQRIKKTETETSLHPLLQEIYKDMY
Procedure, shortened: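 HepG2 cells transiently transfected with multiplexed GAL4-UAS reporter units and exogenous chimeric NR-Gal4 proteins; 24 h compound exposure. Reporter mRNA measured by RT-PCR, 6-FAM labelling, HpaI digestion and capillary electrophoresis; gain of signal versus DMSO.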

[10] = read-out: Intercellular Adhesion Molecule 1 (ICAM1), ICAM1 (gene 3383); test: BSK_3C_ICAM1: BioMAP Diversity Plus: 3C Assay for Intercellular Adhesion Molecule 1 (ICAM1) Biomarker Activity (AID 2283003); conditions: primary human endothelial cells (HUVEC); actives raise or lower the signal
Procedure, shortened: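 ELISA read-out of ICAM-1; HUVEC (primary human), 3C system, 24 h post-dosing; bidirectional fit vs DMSO baseline.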

[11] = biological target: human Retinoic Acid Receptor beta (RARb), RARB (gene 5915) (UniProt P10826); test: ATG_RARb_TRANS: Attagene TRANS-FACTORIAL HepG2 Assay for human Retinoic Acid Receptor beta (AID 2283004; active means hit-call score of the fitted dose curve at least 0.9, where 1 is the maximum)
Sequence of human Retinoic Acid Receptor beta (RARb), RARB (gene 5915) (P10826 whole entry, looked up, the tested form may be a part): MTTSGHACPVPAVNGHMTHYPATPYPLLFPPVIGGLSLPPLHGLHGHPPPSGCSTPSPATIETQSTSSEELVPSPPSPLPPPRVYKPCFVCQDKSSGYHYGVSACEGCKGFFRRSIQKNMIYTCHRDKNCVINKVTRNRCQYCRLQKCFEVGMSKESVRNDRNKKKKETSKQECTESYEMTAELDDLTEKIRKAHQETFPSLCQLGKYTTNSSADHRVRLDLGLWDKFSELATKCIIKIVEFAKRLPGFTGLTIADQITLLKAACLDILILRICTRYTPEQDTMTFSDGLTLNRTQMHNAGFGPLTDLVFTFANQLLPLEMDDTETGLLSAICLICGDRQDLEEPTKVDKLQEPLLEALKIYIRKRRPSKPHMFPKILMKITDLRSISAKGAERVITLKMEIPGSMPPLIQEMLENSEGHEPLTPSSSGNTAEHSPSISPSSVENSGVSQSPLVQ
Procedure, shortened: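 Readout is reporter mRNA induction: RNA reverse-transcribed, PCR-amplified, FAM-labelled, HpaI-cut and resolved by capillary electrophoresis. Transiently transfected HepG2 cells carrying exogenous NR–Gal4 chimeras were dosed for 24 h; activity fitted upward relative to DMSO.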

[12] = biological target: Retinoic acid receptor alpha (Homo sapiens) (UniProt P10276); test: ATG_RARa_TRANS: Attagene TRANS-FACTORIAL HepG2 Assay for human Retinoic Acid Receptor alpha (RARa) (AID 2283005; active means hit-call score of the fitted dose curve at least 0.9, where 1 is the maximum)
Sequence of Retinoic acid receptor alpha (Homo sapiens) (P10276 whole entry, looked up, the tested form may be a part): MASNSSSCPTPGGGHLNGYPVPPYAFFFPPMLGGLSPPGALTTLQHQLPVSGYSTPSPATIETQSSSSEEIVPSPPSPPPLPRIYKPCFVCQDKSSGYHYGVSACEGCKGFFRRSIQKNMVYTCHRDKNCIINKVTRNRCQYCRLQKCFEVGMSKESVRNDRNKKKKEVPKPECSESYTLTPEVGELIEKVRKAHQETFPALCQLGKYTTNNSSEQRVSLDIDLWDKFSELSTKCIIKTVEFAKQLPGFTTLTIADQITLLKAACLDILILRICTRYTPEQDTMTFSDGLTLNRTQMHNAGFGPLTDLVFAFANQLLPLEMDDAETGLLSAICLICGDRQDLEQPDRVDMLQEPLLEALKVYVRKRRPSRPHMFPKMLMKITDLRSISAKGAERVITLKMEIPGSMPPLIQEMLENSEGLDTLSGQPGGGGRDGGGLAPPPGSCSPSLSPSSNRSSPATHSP
Procedure, shortened: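 HepG2 cells transiently transfected with multiple reporter units expressing chimeric RARα-GAL4 fusion, with GAL4-UAS-driven reporters. After 24 h compound exposure, reporter mRNA induction quantified by RT-PCR and capillary electrophoresis with fluorescent labeling; gain-of-signal fitted relative to DMSO control.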

[13] = biological target: Peroxisome proliferator-activated receptor gamma (Homo sapiens) (UniProt P37231); test: ATG_PPARg_TRANS: Attagene TRANS-FACTORIAL HepG2 Assay for human Peroxisome Proliferator-activated Receptor-gamma (PPARg) (AID 2283007; active means hit-call score of the fitted dose curve at least 0.9, where 1 is the maximum)
Sequence of Peroxisome proliferator-activated receptor gamma (Homo sapiens) (P37231 whole entry, looked up): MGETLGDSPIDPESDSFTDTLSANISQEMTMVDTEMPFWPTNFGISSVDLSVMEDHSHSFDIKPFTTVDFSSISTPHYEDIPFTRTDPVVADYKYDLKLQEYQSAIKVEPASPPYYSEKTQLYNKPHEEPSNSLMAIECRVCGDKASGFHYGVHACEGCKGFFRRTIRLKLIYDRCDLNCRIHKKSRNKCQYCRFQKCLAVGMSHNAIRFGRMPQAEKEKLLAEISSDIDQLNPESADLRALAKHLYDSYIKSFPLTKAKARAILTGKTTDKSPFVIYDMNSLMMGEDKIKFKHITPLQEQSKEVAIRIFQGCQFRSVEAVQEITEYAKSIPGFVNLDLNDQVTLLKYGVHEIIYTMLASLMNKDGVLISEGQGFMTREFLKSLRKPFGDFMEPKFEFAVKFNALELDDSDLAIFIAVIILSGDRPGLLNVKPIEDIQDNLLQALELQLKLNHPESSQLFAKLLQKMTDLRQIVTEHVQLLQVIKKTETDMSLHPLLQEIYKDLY
Procedure, shortened: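 Human hepatoma HepG2, transient MRTU transfection, 24 h treatment. mRNA reporter signal by RT-PCR plus capillary electrophoresis, fluorescence detection; fitted for increase over DMSO negative control.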

[14] = biological target: Nuclear receptor subfamily 1 group I member 2 (Homo sapiens) (UniProt O75469); test: ATG_PXR_TRANS: Attagene TRANS-FACTORIAL HepG2 Assay for human Pregnane X Receptor (PXR) (AID 2283008; active means hit-call score of the fitted dose curve at least 0.9, where 1 is the maximum)
Sequence of Nuclear receptor subfamily 1 group I member 2 (Homo sapiens) (O75469 whole entry, looked up, the tested form may be a part): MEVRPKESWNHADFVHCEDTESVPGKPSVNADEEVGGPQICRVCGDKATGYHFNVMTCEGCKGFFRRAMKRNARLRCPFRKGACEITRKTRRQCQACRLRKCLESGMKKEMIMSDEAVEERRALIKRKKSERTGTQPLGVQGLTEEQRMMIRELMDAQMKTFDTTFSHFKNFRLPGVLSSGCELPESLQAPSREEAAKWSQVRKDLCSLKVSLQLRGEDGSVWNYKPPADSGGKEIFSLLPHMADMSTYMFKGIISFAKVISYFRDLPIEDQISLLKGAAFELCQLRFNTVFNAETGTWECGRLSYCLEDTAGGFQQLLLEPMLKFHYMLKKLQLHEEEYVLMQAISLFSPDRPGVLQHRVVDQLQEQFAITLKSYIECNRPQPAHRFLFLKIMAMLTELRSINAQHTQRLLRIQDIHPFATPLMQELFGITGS
Procedure, shortened: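 Trans-factorial format: exogenous NR-Gal4 fusion activity, not endogenous factor, in transfected human HepG2 liver cells. After 24 h dosing, RNA isolated, reverse-transcribed, amplified and resolved by capillary electrophoresis; induction scored versus DMSO.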

[15] = biological target: human Retinoic Acid Receptor gamma (RARg), RARG (gene 5916) (UniProt P13631); test: ATG_RARg_TRANS: Attagene TRANS-FACTORIAL HepG2 Assay for human Retinoic Acid Receptor gamma (RARg) (AID 2283009; active means hit-call score of the fitted dose curve at least 0.9, where 1 is the maximum)
Sequence of human Retinoic Acid Receptor gamma (RARg), RARG (gene 5916) (P13631 whole entry, looked up, the tested form may be a part): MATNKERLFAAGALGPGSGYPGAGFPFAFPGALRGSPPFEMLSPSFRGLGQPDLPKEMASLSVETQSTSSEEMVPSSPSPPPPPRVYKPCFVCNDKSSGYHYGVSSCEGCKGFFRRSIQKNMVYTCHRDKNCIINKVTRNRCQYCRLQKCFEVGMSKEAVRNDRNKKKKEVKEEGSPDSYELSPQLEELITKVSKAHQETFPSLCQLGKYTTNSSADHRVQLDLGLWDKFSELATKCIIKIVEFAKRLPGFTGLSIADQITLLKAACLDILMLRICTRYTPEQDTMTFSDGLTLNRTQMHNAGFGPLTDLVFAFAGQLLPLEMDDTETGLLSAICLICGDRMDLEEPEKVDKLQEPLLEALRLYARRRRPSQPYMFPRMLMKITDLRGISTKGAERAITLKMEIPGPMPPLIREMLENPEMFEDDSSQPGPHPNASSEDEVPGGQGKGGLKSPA
Procedure, shortened: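 Readout: reporter transcript levels via RT-PCR, 6-FAM primer-extension labelling, HpaI digestion and capillary electrophoresis. Cells: HepG2 carrying transfected RARg-GAL4 chimera plus UAS reporter set. Dosing 24 h; DMSO negative control.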

[16] = ATG_NF_kB_CIS: Attagene CIS-FACTORIAL HepG2 Assay for human Nuclear Factor Kappa B (NF-kB) (AID 2282991); conditions: HepG2 Attagene cis-factorial NF-kB reporter mRNA; actives raise or lower the signal
Procedure, shortened: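 Multiplexed cis-reporter assay in transiently transfected HepG2. 24 h treatment; RNA isolated, RT-PCR, labelled fragments resolved by CE. DMSO baseline.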

[17] = biological target: Cellular tumor antigen p53 (Homo sapiens) (UniProt P04637); test: ATG_p53_CIS: Attagene CIS-FACTORIAL HepG2 Assay for human p53 Transcription Factor (AID 2282994); conditions: HepG2 p53 cis-element reporter, Attagene mRNA; actives raise or lower the signal
Sequence of Cellular tumor antigen p53 (Homo sapiens) (P04637 whole entry, looked up): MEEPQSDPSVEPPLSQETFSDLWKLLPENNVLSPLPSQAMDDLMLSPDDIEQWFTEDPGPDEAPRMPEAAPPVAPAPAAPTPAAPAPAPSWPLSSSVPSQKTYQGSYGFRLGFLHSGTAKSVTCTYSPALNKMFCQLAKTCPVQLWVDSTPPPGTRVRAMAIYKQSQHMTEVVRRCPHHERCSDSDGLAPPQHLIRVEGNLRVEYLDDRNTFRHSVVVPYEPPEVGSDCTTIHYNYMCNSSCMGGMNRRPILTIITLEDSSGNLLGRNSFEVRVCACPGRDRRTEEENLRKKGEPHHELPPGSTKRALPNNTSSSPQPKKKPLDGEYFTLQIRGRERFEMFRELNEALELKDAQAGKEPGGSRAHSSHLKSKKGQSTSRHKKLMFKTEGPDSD
Procedure, shortened: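 Read-out: reporter mRNA by RT-PCR plus capillary electrophoresis with fluorescence detection. Human HepG2 liver cells carried transfected multi-reporter cis-element constructs, dosed 24 h. Gain or loss of signal fitted bidirectionally against DMSO control.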

[18] = biological target: human RAR-related Orphan Receptor beta (RORb), RORB (gene 6096) (UniProt Q92753); test: ATG_RORb_TRANS: Attagene TRANS-FACTORIAL HepG2 Assay for human RAR-related Orphan Receptor beta (RORb) (AID 2283010; active means hit-call score of the fitted dose curve at least 0.9, where 1 is the maximum)
Sequence of human RAR-related Orphan Receptor beta (RORb), RORB (gene 6096) (Q92753 whole entry, looked up, the tested form may be a part): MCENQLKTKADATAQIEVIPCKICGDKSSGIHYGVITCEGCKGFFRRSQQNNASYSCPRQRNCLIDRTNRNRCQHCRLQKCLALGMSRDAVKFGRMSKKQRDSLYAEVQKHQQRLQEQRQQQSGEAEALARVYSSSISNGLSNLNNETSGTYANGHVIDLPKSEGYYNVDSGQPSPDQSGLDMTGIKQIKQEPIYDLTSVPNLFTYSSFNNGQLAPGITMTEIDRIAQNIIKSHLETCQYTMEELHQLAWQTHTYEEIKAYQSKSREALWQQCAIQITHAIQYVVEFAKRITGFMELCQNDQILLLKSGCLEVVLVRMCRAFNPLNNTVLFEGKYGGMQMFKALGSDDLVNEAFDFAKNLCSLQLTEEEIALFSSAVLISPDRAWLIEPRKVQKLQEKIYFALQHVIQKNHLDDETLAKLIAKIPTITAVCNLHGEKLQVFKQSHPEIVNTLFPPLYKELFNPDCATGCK
Procedure, shortened: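 HepG2, transient MRTU transfection (GAL4-UAS reporters, exogenous NR-Gal4 chimeras); 24 h compound exposure; total RNA → RT-PCR → 6-FAM primer extension → HpaI digest → CE fluorescence. Positive direction vs DMSO baseline.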

Measured: AC50

COc1cc(Cl)c(OC)cc1N
not listed: [16] | [17] | [18]
inactive: all other assays above

Cc1c(OCC(F)(F)F)ccnc1CS(=O)c1nc2ccccc2[nH]1 (stereo not drawn)
active: [2] 49.1 µM | [13] 23.7 µM
inactive: [1] | [16] | [3] | [17] | [8] | [9]

CCc1ccc(O)cc1
inactive: [1] | [16] | [2] | [3] | [17] | [8] | [9] | [11] | [13] | [18]

CS(=O)(=O)OCCCCOS(C)(=O)=O
not listed: [8] | [11] | [14] | [15] | [16]
inactive: all other assays above

CCCCCCC(O)CCCCCCCCCCC(=O)O (stereo not drawn)
inactive: [1] | [3] | [11] | [12] | [15]
active: [2] 27.3 µM | [8] 5.01 µM | [9] 12.1 µM | [13] 14.2 µM

C[C@H]1O[C@@H](O[C@H]2[C@@H](O)C[C@H](O[C@H]3[C@@H](O)C[C@H](O[C@H]4CC[C@@]5(C)[C@H](CC[C@@H]6[C@@H]5C[C@@H](O)[C@]5(C)[C@@H](C7=CC(=O)OC7)CC[C@]65O)C4)O[C@@H]3C)O[C@@H]2C)C[C@H](O)[C@@H]1O
inactive: [1] | [8] | [9] | [12] | [13] | [15] | [18]
active: [16] 348 nM | [2] 0.613 µM | [3] 0.133 µM

IC(I)I
not listed: [16] | [18]
inactive: all other assays above

CSc1c(Cl)c(Cl)c(Cl)c(Cl)c1Cl
active: [1] 167 µM | [2] 48.4 µM | [3] 139 µM | [13] 6.23 µM | [14] 8.95 µM
inactive: [16] | [17] | [11] | [15]

C=C(C)C(=O)OCCOCCOCCOC(=O)C(=C)C
not listed: [9] | [11] | [12] | [14] | [15] | [18]
inactive: all other assays above

C=C(C)[C@@H]1CC=C(C)C(=O)C1
inactive: [1] | [16] | [3] | [8] | [13]
active: [2] 45.4 µM

OCCc1ccccc1
inactive: [1] | [16] | [2] | [3] | [17] | [8] | [11] | [12] | [14]

COCCOC(=O)c1ccccc1C(=O)OCCOC
inactive: [1] | [16] | [2] | [3] | [17] | [8] | [9] | [13] | [14] | [18]

CC(=O)O[C@@H]1CC2CCC1(C)C2(C)C (stereo partly drawn)
inactive: [1] | [16] | [2] | [3] | [17] | [8] | [13] | [15] | [18]

C=C(CC(=O)O)C(=O)O
inactive: [1] | [2] | [3] | [17] | [8] | [12] | [13] | [14] | [15] | [18]

CC(C)=CCCC(C)CCOC=O (stereo not drawn)
inactive: [1] | [16] | [2] | [3] | [17] | [13] | [14]
